Compound activity deposited in PubChem BioAssay by National Center for Advancing Translational Sciences (NCATS).
Shown are actives, neighbours in structure and some others; about 2.2% of the full set was active somewhere.
Nrf2 activator: qHTS of Nrf2 Activators | AREc32 ARE-luciferase reporter (MCF7-derived line), luminescence, 24 h | Potency, µM (highest dose often 46.1 µM), inactives show at the highest dose activation, actives largely listed as activators | 410,000 tested, 0.31% active; further: potency means the concentration at half of the fitted maximal effect; % of control where 0% means no effect; nearly all actives have a fitted effect of over 65% in size
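Luminescent ARE reporter assay in AREc32_Fluc cells: overnight plating at 37 deg C, 24 hr compound incubation, Steady-Glo added, 30 min RT before reading.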
PI4K2A inh: qHTS for small molecular inhibitors of PI4K2A | Phosphatidylinositol 4-kinase type 2-alpha (Homo sapiens), Q9BTU6 | purified PI4K2A, ADP-Glo luminescence, 1 h; active compounds read low | activity change, negative = inhibition, % at 76.9 µM | 420,000 tested, 0.13% active; in the data active means activity change below about -50%; inconclusive means mostly about -30% to -49%;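 further: -100% = wells without enzyme as full effect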
Target sequence (Q9BTU6 whole entry, looked up): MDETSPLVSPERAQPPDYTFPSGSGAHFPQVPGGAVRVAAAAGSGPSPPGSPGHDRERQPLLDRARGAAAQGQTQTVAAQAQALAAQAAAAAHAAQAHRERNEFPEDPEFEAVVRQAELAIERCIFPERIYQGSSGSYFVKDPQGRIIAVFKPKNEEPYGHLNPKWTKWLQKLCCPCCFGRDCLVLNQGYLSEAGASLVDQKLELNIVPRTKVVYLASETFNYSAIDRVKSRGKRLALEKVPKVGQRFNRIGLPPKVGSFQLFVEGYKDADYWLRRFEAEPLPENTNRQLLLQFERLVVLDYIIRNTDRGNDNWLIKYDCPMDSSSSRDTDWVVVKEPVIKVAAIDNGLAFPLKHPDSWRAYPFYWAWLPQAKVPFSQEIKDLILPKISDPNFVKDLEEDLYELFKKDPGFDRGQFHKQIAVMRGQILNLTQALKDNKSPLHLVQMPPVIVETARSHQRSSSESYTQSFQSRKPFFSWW
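In this quantitative HTS, ADP production by PI4K2A was quantified luminescently after 1 h at ambient temperature; 100 microM adenosine served as plate-quality control.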
GALK inh: qHTS Assay for Inhibitors of Human Galactokinase (GALK); Potency, µM (series often up to 57.5 µM), for the others: at the top dose activity change, negative = inhibition, most hits filed as inhibitors; 270,000 tested, 0.007% active; Purified GALK, Kinase-Glo residual ATP luminescence; further: potency means the concentration at half of the fitted maximal effect; on the % scale 0 is the no-effect control and ±100 the full control effect
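Compounds were pin-transferred into ATP buffer (35 uM final), then GALK plus galactose (5 nM, 100 uM final) was added. After 1 h at room temperature, Kinase-Glo Plus was added and luminescence read after 10 min.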
miR-21 reporter: qHTS Assay for Modulators of miRNAs and/orActivators of miR-21; HeLa miR-21 FLuc reporter, luciferase, 48 h; Potency, µM (top dose mostly 38.3 µM), for the others: at the highest dose activity change, positive = activation, hits mostly activators; 340,000 tested, under 10 active; AID 2288, 2010;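 further: % of control where 0% means no effect; miR-21 action dims this reporter so a rising signal means less miR-21 action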
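Compounds were titrated across several concentrations (up to approximately 40 uM) and incubated 48 hours with HeLa miR-21-FLuc reporter cells (miR-21 target sequence downstream of FLuc, endogenous miR-21). Readout was firefly luciferase luminescence after lytic detection reagent.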
A549 viability: Nrf2 qHTS screen for inhibitors: counterscreen for cytotoxicity. AID 504648, 2011. 390,000 tested, 0.16% active. Potency, µM (top dose mostly 46 µM), inactives show at the top dose activity change, negative = cytotoxicity, usual class: inhibitors. A549 ARE-Fluc cells, CellTiter-Fluor viability, 18-24 h; further: potency means the concentration at half of the fitted maximal effect; on the % scale 0 is the no-effect control and ±100 the full control effect
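Cytotoxicity counterscreen: CellTiter-Fluor fluorescence was measured in A549 ARE_Fluc cells after 18-24 h of compound exposure in a concentration series. The subsequent BugLite luminescent read reports ARE-luciferase activity.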
Nrf2 inh: Nrf2 qHTS screen for inhibitors. AID 504444, 2011. A549 ARE-Fluc reporter, luciferase luminescence, 18-24 h. Potency, µM (doses to about 46 µM), without a hit: top-dose activity change, negative = inhibition, most hits filed as inhibitors. 360,000 tested, 2.1% active; further: potency means the concentration at half of the fitted maximal effect; on the % scale 0 is the no-effect control and ±100 the full control effect; nearly all actives have a fitted effect of over 60% in size
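Two sequential reads on A549 ARE_Fluc cells exposed to compound for 18-24 h: a CellTiter-Fluor fluorescence read for viability, then a luciferase luminescence read for Nrf2/ARE activity.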
* hit, by the source's call; [ ] = another dose, or the depositor's remark. Unless noted, the call rests on the fitted dose curve; in most records, active means well fitted curve in the direction sought with a large enough effect; inconclusive means small, poorly fitted or top-dose-only effect, or another doubt; inactive means no such curve, though single readings can be large; an effect the other way counts as inactive or inconclusive.

Results for O=C(c1ccc(S(=O)(=O)c2ccccc2Cl)c([N+](=O)[O-])c1)N1CCN(Cc2ccccc2)CC1 ?
Nrf2 activator: 19%; PI4K2A inh: -3; GALK inh: -1%; miR-21 reporter: 20%; A549 viability: inconclusive; Nrf2 inh: 18µM*

How did COc1ccccc1NC(=O)CSc1ccc(-c2cccs2)nn1 do in these assays?
Nrf2 activator: 0%; PI4K2A inh: -1; GALK inh: -2%; miR-21 reporter: -13%; A549 viability: -5%; Nrf2 inh: inconclusive

How did CC(=O)c1ccccc1Oc1cc(NN2CCCCC2)c([N+](=O)[O-])cc1[N+](=O)[O-] do in these assays?
Nrf2 activator: 1%; PI4K2A inh: 4; miR-21 reporter: -2%; A549 viability: -19%; Nrf2 inh: 26µM*

How did COC(=O)c1cc(-c2cc(F)cc(OC)c2)c(=O)n2c1CCC2 do in these assays?
PI4K2A inh: 0

How did Cc1cccc(NC(=O)CCc2c(C)nc3c(c(C)nn3C(C)(C)C)c2C)c1C do in these assays?
Nrf2 activator: 0%; PI4K2A inh: -3; miR-21 reporter: inconclusive; A549 viability: -9%; Nrf2 inh: 18µM*

How did O=C(Nc1cccnc1)c1ccc(Cl)c(S(=O)(=O)N2CCCCCC2)c1 do in these assays?
Nrf2 activator: 2%; PI4K2A inh: 8; GALK inh: -3%; miR-21 reporter: 15%; A549 viability: -5%[1.84 µM]; Nrf2 inh: 15µM*

Results for COc1ccc(NC(=O)/C=C/c2ccc(S(=O)(=O)N3CCOCC3)cc2)cc1 ?
Nrf2 activator: 0%; PI4K2A inh: -10; A549 viability: -2%; Nrf2 inh: -1%

What do the screens show for `CN(C)c1ccc(C(C(=O)NC2CCCCC2)N(Cc2ccco2)C(=O)c2snc(C(N)=O)c2N)cc1` (stereo not drawn)?
Nrf2 activator: 3%; PI4K2A inh: -2; GALK inh: 1%; miR-21 reporter: 24%; A549 viability: inconclusive; Nrf2 inh: 15µM*

Results for CCOC(=O)N1CCN(C(=O)C[C@H]2C[C@@]3(C(=O)OC)C(=C[C@H](C4CCCC4)O[C@@H]3C)N(CCC3=CCCCC3)C2=O)CC1 ?
PI4K2A inh: -6

What do the screens show for `O=C(c1ccco1)N1CCC(Oc2cccnc2)CC1`?
PI4K2A inh: 0

What do the screens show for `Cc1cccc2cc(C#N)c(NCCNC(=O)NC3CCCCC3)nc12`?
Nrf2 activator: 0%; PI4K2A inh: -1; GALK inh: -3%; miR-21 reporter: -7%; A549 viability: -10%; Nrf2 inh: 9.2µM*

Results for COc1ccc(Cn2c(SCc3ccc(C(=O)NC4CCCC4)cc3)nc3ccncc32)cc1 ?
Nrf2 activator: 0%; PI4K2A inh: 2; miR-21 reporter: 15%; A549 viability: -14%; Nrf2 inh: 16µM*

Results for CCCCCc1ccc(NC(=O)O[C@@H]2CC[C@@]34CCCN3C(=O)CCC[C@H]4C2)cc1 ?
PI4K2A inh: -1

Results for O=C(Cc1ccccc1)Nc1cccc(-c2nnc(-c3ccco3)o2)c1 ?
Nrf2 activator: 5%; PI4K2A inh: -5; GALK inh: -8%; miR-21 reporter: 5%; A549 viability: -10%; Nrf2 inh: inconclusive

How did COc1ccc(CNc2ncnc3c2[nH]c2cc(OC)c(OC)cc23)cc1 do in these assays?
Nrf2 activator: 6%; PI4K2A inh: 3; GALK inh: -2%; miR-21 reporter: -1%; A549 viability: 1%; Nrf2 inh: -16%

Results for N#Cc1nc(-c2ccco2)oc1N1CCOCC1 ?
Nrf2 activator: 13µM*; PI4K2A inh: -2; GALK inh: -2%; miR-21 reporter: -4%; A549 viability: -2%

Results for COc1ccc(C2Nc3ccccc3C(=O)N2Cc2ccccc2)cc1COc1cccc(Cl)c1 (stereo not drawn) ?
A549 viability: 3%; Nrf2 inh: -12%

How did COC(=O)[C@]12C[C@H](CC(=O)N3CCN(C(=O)C4CC4)CC3)C(=O)N(Cc3cccc4ccccc34)C1=C[C@H](C1CCCC1)O[C@@H]2C do in these assays?
PI4K2A inh: -2

How did CCCCCC(=O)NC1CCCCN(Cc2ccc(C)cc2)C1=O (stereo not drawn) do in these assays?
PI4K2A inh: -7

What do the screens show for `Cc1nc2sccn2c1-c1csc(NCc2ccccc2)n1`?
Nrf2 activator: 7%; PI4K2A inh: -1; GALK inh: -1%; miR-21 reporter: 12%; A549 viability: -14%; Nrf2 inh: 8.2µM*

How did COc1ccc(Cl)cc1NC(=O)c1cnccn1 do in these assays?
Nrf2 activator: 13µM*; PI4K2A inh: 1; GALK inh: 0%; miR-21 reporter: -6%; A549 viability: 1%; Nrf2 inh: -13%

Results for CN(C)S(=O)(=O)c1ccc(C(=O)Nc2nnc(SCC(=O)N3CCOCC3)s2)cc1 ?
Nrf2 activator: 0%; PI4K2A inh: -2

Results for COc1ccc2oc3cc(C)[n+]([O-])c(-c4ccc(Br)cc4)c3c2c1 ?
Nrf2 activator: 0%; PI4K2A inh: 2; GALK inh: -1%; miR-21 reporter: 1%; A549 viability: inconclusive; Nrf2 inh: 23µM*

What do the screens show for `CCn1c(-c2ccccc2Cl)nn(CC(=O)Nc2cc(Cl)ccc2Cl)c1=S`?
Nrf2 activator: 6%; PI4K2A inh: 9; GALK inh: -1%; miR-21 reporter: 13%; A549 viability: -11%; Nrf2 inh: 16µM*

Results for Cc1cccc(C(=O)Nc2cccc(-c3ccc4nncn4n3)c2)c1 ?
Nrf2 activator: 3%; PI4K2A inh: 5; GALK inh: -1%; miR-21 reporter: 2%; A549 viability: 0%; Nrf2 inh: 12µM*
